Results taken from PubChem BioAssay.
Where “and” joins values, the source holds several entries; their conditions need not be identical. Equal entries are not always repeated. Calls of active or inactive are those of the source.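 How the source made its calls, unless noted: active means inhibition at or above 50% relative to wild type and mutant plate controls; inactive means inhibition below 50%.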

How the values were obtained:
[1] = inhibitors of TNFa-induced NFkB p65 translocation, primary screen, imaging, HUVEC, MLSMR starter and 10KST1 sets (AID 438;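 active means inhibition above 20% together with a positive visual image hit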;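 further: compound added about 3h40 before a 20 min TNFalpha stimulation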;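 on inhibition: signal is the nuclear over cytoplasmic p65 intensity ratio per well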); conditions: HUVEC TNFa-induced p65 nuclear translocation; cell count: measured here: nuclei count (cytotoxicity indicator), at 2.08 µM; inhibition: at 2 µM, stronger effect = higher value, 0% TNFa-plus-vehicle, 100% no-TNFa wells
[2] = inhibitors of mutant huntingtin aggregation, primary screen, imaging, exon1htt(103Q)mCFP cells, high-content imaging (AID 483;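 active means visual image review flags a hit and inhibition of aggregation exceeds 20%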;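 further: compound exposure lasted 3 days before fixation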;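 on nuclei count: percent of the per-plate median nuclei count of sample wells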); conditions: exon1htt(103Q)mCFP cell line, aggregate imaging, at 2 µM; inhibition of aggregation: stronger effect = higher value; nuclei count: measured here: cell count, toxicity
[3] = inhibitors of E-selectin induction by TNFa, primary screen, imaging, HUVEC, immunofluorescence, MLSMR starter and 10KST1 sets (AID 487;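 active means visually confirmed hit in the image check and inhibition above 20%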;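 on inhibition: signal is fraction of cell area covered by stained E-selectin grains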;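 on nuclei count: 100% = median nuclei count of all wells on the same plate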); conditions: HUVEC TNFalpha-induced E-selectin immunofluorescence imaging, at 2 µM; inhibition: stronger effect = higher value; nuclei count: measured here: cell number, toxicity
[4] = DUSP6 inhibitors restoring Erk phosphorylation by chemical complementation, primary imaging in DUSP6-transfected HeLa (AID 609;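 active means compounds giving at least 50% inhibition in the cell-based MKP-3 phosphatase rescue imaging test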;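 on inhibition: phospho-Erk level distribution per well compared with pooled transfected vehicle control wells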); conditions: HeLa MKP-3 transfected, phospho-Erk imaging KS statistic, at 10 µM, cells stimulated with TPA for 15 min
[5] = target: Dual specificity protein phosphatase 6 (Homo sapiens) (UniProt Q16828); assay: as above; conditions: HeLa MKP-3 transfected, phospho-Erk imaging KS statistic; at 10 µM; stronger effect = higher value; cells stimulated with TPA for 15 min
[6] = target: Voltage-gated potassium channel subunit beta-2 (Rattus norvegicus) (UniProt P62483); assay: KvBeta enzyme negative modulators, primary screen, biochemical, NADPH fluorescence (AID 622;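 active means fluorescence slope higher than the sample average by over 3 SD, cut at about -0.22 in these data, passing the limit was not always enough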;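 further: slope of raw intensity against log time taken from 70 to 1610 s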); conditions: recombinant KvBeta, 4-cyanobenzaldehyde reduction, at 10 µM, stronger effect = higher value
[7] = target: Voltage-gated potassium channel subunit beta-2 (Rattus norvegicus) (UniProt P62483); assay: KvBeta positive modulators, primary screen, biochemical, NADPH fluorescence (AID 623;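 active means NADPH fluorescence slope more negative than the mean of all samples by about 3 SD, 99.7% confidence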;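 further: fluorescence intensity change per second fitted from 20 to 320 s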); conditions: Recombinant KvBeta, NADPH fluorescence decrease slope, 10 min; at 10 µM; stronger effect = lower value
[8] = target: Alpha-2C adrenergic receptor (Homo sapiens) (UniProt P18825); assay: modulators of alpha2C/GIRK thallium flux, primary screen, cell-based, HEK293 alpha2C/GIRK1/2 (AID 624;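 active means fluorescence slope after compound addition differing from the mean of all screened samples at 99.7% confidence, in either direction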;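 further: slope of fluorescence ratio to pre-addition baseline per second over 15 to 24 s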); conditions: thallium flux BTC fluorescence, at 10 µM, actives lie on both sides
[9] = inhibitors of larval lipid processing in zebrafish, primary screen, whole organism, PED6 fluorescence, gall bladder and intestine (AID 686;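 active means a full or partial loss of lipid-probe fluorescence in the fish gall bladder, intestine or both, judged by eye; inactive means no fluorescence loss, or compound toxic to the fish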;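 further: larvae 5 to 7 days old with five fish per well; signal comes from phospholipase A2 cleavage of quenched PED6 carried via bile; overnight exposure to compound and PED6 before scoring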); conditions: Zebrafish larvae PED6 lipid processing, fluorescence scoring; screened at 20 µM (by protocol)
[10] = inhibitors of Chlamydomonas gravitaxis, primary screen, whole organism, Chlamydomonas reinhardtii, WT vs cilia-less mutant, absorbance, 96-well (AID 463189); conditions: OD600 absorbance, 2 days, at 10 µM, stronger effect = higher value;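 further: 0% = wild type cc124 cells in DMSO and 100% = ciliumless bld1 mutant cells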
[11] = inhibitors of Sendai virus-induced IRF3 signaling, primary screen, TLR/RLR signaling modifier project, cell-based, Sendai virus stimulus, luciferase, 10K MLSCN set (AID 602276;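 active means inhibition at or above 50% at 10 µM; inactive means inhibition below 50%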;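 further: firefly luciferase from ISG56 promoter only with Renilla not read in this screen; 0% = Sendai virus plus DMSO and 100% = medium plus DMSO without virus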); conditions: HEK293 RL24 IRF3 luciferase reporter, at 10 µM, stronger effect = higher value
[12] = inhibitors of poly I:C-induced TLR3 signaling, primary screen, cell-based, poly I:C stimulus, luciferase, 10K MLSCN set (AID 602277;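 active means inhibition of the reporter signal at or above 50%; inactive means inhibition below 50%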); conditions: HEK293-TLR3 RL24 IRF3 luciferase reporter, at 10 µM, stronger effect = higher value
[13] = measured here: cell density z-score
[14] = measured here: nuclear c-Myc green intensity z-score
[15] = measured here: nuclear pErk red intensity z-score, stronger effect = higher value

Chain of Alpha-2C adrenergic receptor (Homo sapiens) (P18825 whole entry, looked up): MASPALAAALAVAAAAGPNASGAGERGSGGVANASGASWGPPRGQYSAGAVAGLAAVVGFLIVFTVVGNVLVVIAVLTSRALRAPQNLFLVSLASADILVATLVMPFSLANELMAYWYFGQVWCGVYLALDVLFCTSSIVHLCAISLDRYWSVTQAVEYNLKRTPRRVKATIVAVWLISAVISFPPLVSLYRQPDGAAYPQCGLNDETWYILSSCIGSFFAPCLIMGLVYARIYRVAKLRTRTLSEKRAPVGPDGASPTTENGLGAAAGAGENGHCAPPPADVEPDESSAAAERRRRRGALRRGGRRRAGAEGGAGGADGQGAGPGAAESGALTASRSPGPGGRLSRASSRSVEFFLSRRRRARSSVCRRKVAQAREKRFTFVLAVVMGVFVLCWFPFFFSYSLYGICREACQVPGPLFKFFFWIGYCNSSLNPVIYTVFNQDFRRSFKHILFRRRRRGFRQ
Chain of Voltage-gated potassium channel subunit beta-2 (Rattus norvegicus) (P62483 whole entry, looked up): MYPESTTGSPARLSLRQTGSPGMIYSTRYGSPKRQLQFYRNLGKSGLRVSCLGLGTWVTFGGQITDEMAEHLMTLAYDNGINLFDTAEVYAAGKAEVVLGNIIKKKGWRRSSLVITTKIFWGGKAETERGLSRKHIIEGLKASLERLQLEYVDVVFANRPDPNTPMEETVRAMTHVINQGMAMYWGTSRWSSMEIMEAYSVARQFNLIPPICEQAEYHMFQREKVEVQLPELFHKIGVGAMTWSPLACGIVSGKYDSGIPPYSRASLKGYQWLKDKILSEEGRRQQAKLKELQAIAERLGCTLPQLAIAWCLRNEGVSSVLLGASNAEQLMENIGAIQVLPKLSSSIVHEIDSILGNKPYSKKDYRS
Chain of Dual specificity protein phosphatase 6 (Homo sapiens) (Q16828 whole entry, looked up): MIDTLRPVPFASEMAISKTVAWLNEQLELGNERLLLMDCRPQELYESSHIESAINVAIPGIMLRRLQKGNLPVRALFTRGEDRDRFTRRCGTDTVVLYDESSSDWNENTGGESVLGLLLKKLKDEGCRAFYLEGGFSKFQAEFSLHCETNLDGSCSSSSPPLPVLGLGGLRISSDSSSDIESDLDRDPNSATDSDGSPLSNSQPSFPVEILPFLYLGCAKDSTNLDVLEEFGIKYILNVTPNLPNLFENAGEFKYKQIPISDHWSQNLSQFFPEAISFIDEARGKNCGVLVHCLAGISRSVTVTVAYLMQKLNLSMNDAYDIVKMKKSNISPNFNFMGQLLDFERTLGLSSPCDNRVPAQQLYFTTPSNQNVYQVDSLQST

| SMILES | cell count [1] | inhibition [1] | inhibition of aggregation [2] | nuclei count [2] [%] | inhibition [3] | nuclei count [3] [%] | z-score [4, 13] | z-score [4, 14] | z-score [4, 15] | inhibition [5] | fluorescence slope [6] | NADPH fluorescence slope [7] | slope [8] | outcome [9] | inhibition [10] | inhibition [11] | inhibition [12] |
| --- | --- | --- | --- | --- | --- | --- | --- | --- | --- | --- | --- | --- | --- | --- | --- | --- | --- |
| CCOC(=O)C1=C(C)N=C2SC(C)C(=O)N2C1c1cccc(F)c1 (stereo not given) | 400 | -2.2% (inactive) | 9.9% (inactive) | 102 | -10.3% (inactive) | 139 | -0.692 | 0.668 | 0.0738 | 5.42% (inactive) | -0.448 (inactive) | -0.000135 (inactive) | 0.00424 (inactive) | inactive | -0.443% (inactive) | 25.4% (inactive) | 20.1% (inactive) |
| C=CCc1ccccc1OCC(O)CNC(C)C (stereo not given) | 628 | -8.8% (inactive) | -10% (inactive) | 89.9 | -120% (inactive) | 131 | 1.42 | 0.365 | -0.961 | 7.39% (inactive) | -0.466 (inactive) | -2.4e-05 (inactive) | 0.00435 (inactive) | inactive | -2.53% (inactive) and -4.71% (inactive) | 11.2% (inactive) | 34.8% (inactive) |
| Cn1ncc2c(Nc3ccccc3Br)ncnc21 | 339 | -21% (inactive) | 21.2% (inactive) | 99.3 | -72.4% (inactive) | 128 | 0.246 | -0.649 | -0.252 | 14% (inactive) | -0.443 (inactive) | -2.6e-05 (inactive) | 0.00658 (inactive) | inactive | 13.6% (inactive) | 2.79% (inactive) | -6.76% (inactive) |
| CCOC(=O)CC(=O)CSc1[nH]c(=O)cc(C)c1C#N | 653 | -6% (inactive) | 5.4% (inactive) | 96.3 | 28.4% (inactive) | 132 | -1.3 | 0.221 | -0.165 | 11% (inactive) | -0.403 (inactive) | -6.7e-05 (inactive) | 0.0053 (inactive) | inactive | 6.76% (inactive) | 3.57% (inactive) | 10% (inactive) |
| CCC[C@@H]1C[C@@H](C(=O)N[C@H]([C@@H](C)O)[C@H]2O[C@H](SC)[C@H](O)[C@@H](O)C2O)N(C)C1 (stereo not given in full) | 619 | -4.3% (inactive) | 2.3% (inactive) | 101 | -57.7% (inactive) | 123 | -0.311 | -0.277 | 0.417 | 8% (inactive) | -0.465 (inactive) | 2.2e-06 (inactive) | 0.0059 (inactive) | inactive | 35.8% (inactive) | 19.5% (inactive) | 27.3% (inactive) |
| COc1ccc(CCN2CCC(Nc3nc4ccccc4n3Cc3ccc(F)cc3)CC2)cc1 | 525 | -1.3% (inactive) | -3% (inactive) | 83.3 | -28.6% (inactive) | 107 | -0.393 | 1.49 | 0.359 | 7.39% (inactive) | -0.513 (inactive) | -0.000106 (inactive) | 0.00466 (inactive) | inactive | 133% (active) | -3.81% (inactive) | -23.6% (inactive) |
| Brc1cccc(-c2cnc3n2CCCCC3)c1 | 517 | -12.1% (inactive) | 5.1% (inactive) | 76.5 | -58.1% (inactive) | 139 | 0.246 | -0.612 | 1.65 | -8.95% (inactive) | -0.446 (inactive) | -0.000303 (inactive) | 0.00481 (inactive) | inactive | 59.2% (active) | -2.77% (inactive) | -38% (inactive) |
| CCOc1nc(SCCOc2ccccc2)nc(N(C)C)n1 | 397 | -7.1% (inactive) | 4.3% (inactive) | 54 | -68.5% (inactive) | 113 | 0.798 | -0.437 | -0.913 | 22.8% (inactive) | -0.395 (inactive) | 1.4e-05 (inactive) | 0.00398 (inactive) | inactive | 28.4% (inactive) | 0.0705% (inactive) | -11.2% (inactive) |
| Fc1ccc(C2C3=C(Nc4ncnn42)c2ccccc2OC3c2ccncc2)cc1 (stereo not given) | 363 | 1.7% (inactive) | 2.1% (inactive) | 113 | -83.1% (inactive) | 136 | 0.971 | -0.105 | 1.45 | 21.4% (inactive) | -0.41 (inactive) | -0.000137 (inactive) | 0.00729 (inactive) | inactive | -7.08% (inactive) | 17.4% (inactive) | 19.3% (inactive) |
| Clc1ccc(Cl)c(-c2ccc(/C=N/c3ncn[nH]3)o2)c1 | 439 | -0.4% (inactive) | 6.2% (inactive) | 104 | -127% (inactive) | 122 | -0.606 | -0.195 | 1.4 | -4.27% (inactive) | -0.438 (inactive) | -5.6e-05 (inactive) | 0.0057 (inactive) | inactive | 73.7% (active) | 13.4% (inactive) | 18.3% (inactive) |
